Measurements: PubChem BioAssay (Tox21)
A number with no mark means an inactive call. Records with an inconclusive call do not appear. Where a call stands in place of a potency, no number is given. The source made the active and inactive calls. Unless noted, calls follow the shape of the dose curve; as a rule, active = well fitted curve in the direction sought with a large enough effect in the repeat runs; inconclusive = weak or mixed curves; inactive = no such curve, though single readings can be large; an effect the other way counts as inactive or inconclusive.

How the values were obtained:
[1] = A CellTox Green Cytotoxicity Assay to monitor cytotoxicity in HEK293 cells - 32 hour (AID 1224881); also: nearly all actives have a fitted effect of over 40% in size; also: potency is read from the fitted curve at half-maximal effect
Procedure, shortened: (§1)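 Cells (HEK293, 600/well) and dye reagent are dispensed together. After 5 h at 37 C, 23 nL compound is pinned in. Plates stay at 37 C for 40 h with fluorescence read at 0h, 8h, 16h, 24h, 32h and 40h.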

[2] = A CellTox Green Cytotoxicity Assay to monitor cytotoxicity in HepG2 cells - 0 hour (AID 1224882); also: nearly all actives have a fitted effect of over 35% in size
Procedure, shortened: (§2)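 Cells and non-lytic dye reagent are dispensed together (600 HepG2 cells/well) and incubated 5 h before DMSO compound transfer. Kinetic fluorescence is then recorded in the same wells during 40 h at 37 C.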

[3] = A CellTox Green Cytotoxicity Assay to monitor cytotoxicity in HEK293 cells - 8 hour (AID 1224884); also: nearly all actives have a fitted effect of over 35% in size; also: potency is read from the fitted curve at half-maximal effect
Procedure, shortened: as §1

[4] = qHTS RealTime-Glo MT Cell Viability Assay in HepG2 cells - 16 hour (AID 1224885); also: nearly all actives have a fitted effect of over 50% in size; also: potency is read from the fitted curve at half-maximal effect
Procedure, shortened: (§3)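 qHTS, HepG2, 600 cells/well, RealTime-Glo (NanoLuc + prosubstrate) added with cells; 5 h preincubation; DMSO compound addition; 37 C; luminescence at 0/8/16/24/32/40 h.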

[5] = qHTS RealTime-Glo MT Cell Viability Assay in HEK293 cells - 24 hour (AID 1224886); also: nearly all actives have a fitted effect of over 50% in size; also: potency is read from the fitted curve at half-maximal effect
Procedure, shortened: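 Assay medium contained NanoLuc luciferase plus cell-permeant prosubstrate, added with HEK293 cells at 600 cells/well. After 5 h at 37 C/5% CO2 compounds were added; plates stayed at 37 C for 40 h with serial luminescence reads.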

[6] = A CellTox Green Cytotoxicity Assay to monitor cytotoxicity in HEK293 cells - 16 hour (AID 1224888); also: nearly all actives have a fitted effect of over 35% in size; also: potency is read from the fitted curve at half-maximal effect
Procedure, shortened: as §1

[7] = qHTS RealTime-Glo MT Cell Viability Assay in HepG2 cells - 0 hour (AID 1224889); also: nearly all actives have a fitted effect of over 50% in size; also: potency is read from the fitted curve at half-maximal effect
Procedure, shortened: as §3

[8] = A CellTox Green Cytotoxicity Assay to monitor cytotoxicity in HepG2 cells - 8 hour (AID 1224890); also: nearly all actives have a fitted effect of over 45% in size
Procedure, shortened: as §2

[9] = qHTS assay to identify small molecule antagonists of the estrogen receptor alpha (ER-alpha) signaling pathway using the BG1 cell line in the presence of 0.1 nM 17-beta-estradiol - cell viability counter screen (AID 1259241); also: nearly all actives have a fitted effect of over 40% in size; also: potency is read from the fitted curve at half-maximal effect
Procedure, shortened: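 VM7Luc4E2 cells (endogenous full-length ER-alpha, 4xERE-luciferase), cultured 5 days in charcoal-stripped serum, exposed to compounds with 0.1 nM 17beta-estradiol (final) for 22 hr at 37C. Viability read in same wells as live-cell protease fluorescence after 30 min.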

[10] = qHTS assay to identify small molecule antagonists of the androgen receptor (AR) signaling pathway using the MDA cell line in the presence of 0.5 nM R1881 - cell viability counter screen (AID 1259242); also: nearly all actives have a fitted effect of over 45% in size
Procedure, shortened: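 Steps: plate MDA-kb2 cells, rest 5 hr at 37C without CO2; pin in compounds in DMSO; add R1881 to 0.5 nM final; incubate 16 hr; add CellTiter-Fluor, 30 min; read fluorescence.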

[11] = biological target: Estrogen receptor (Homo sapiens) (UniProt P03372); test: qHTS assay to identify small molecule antagonists of the estrogen receptor alpha (ER-alpha) signaling pathway using the BG1 cell line in the presence of 0.1 nM 17-beta-estradiol (AID 1259244); also: nearly all actives have a fitted effect of over 50% in size
Procedure, shortened: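 Antagonist mode: compounds in DMSO are pinned onto VM7Luc4E2 reporter cells, 0.1 nM final 17beta-estradiol is added, and after 22 h at 37C luciferase luminescence is measured with ONE-Glo.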

[12] = qHTS assay to identify small molecule HDAC inhibitors (AID 1259364);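 also: wild-type HCT-116 cells with endogenous class I/II HDAC activity; top concentration of the series differs between compounds; nearly all actives have a fitted effect of over 45% in size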
Procedure, shortened: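 Cells (HCT-116, wild type) are seeded at 1,500 per well, incubated overnight, treated with compound in DMSO for 2 hr, then developed with HDAC-Glo I/II reagent for 30 min at room temperature.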

[13] = qHTS assay to identify small molecule HDAC inhibitors - cell viability counter screen (AID 1259365)
Procedure, shortened: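 Wild-type HCT-116 cells, 1,500/well, cultured overnight, then compound-treated 2 h at 37 C. Viability measured as ATP luminescence with CellTiter-Glo after 30 min at room temperature.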

[14] = qHTS assay to identify small molecule agonists of the sonic hedgehog signaling (Shh) pathway - cell viability counter screen (AID 1259366); also: nearly all actives have a fitted effect of over 50% in size
Procedure, shortened: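 NIH/3T3-derived Gli1-Luc reporter cells, 2,000 per well, received compound after 4 h and were treated about 23 h at 37C. Viability measured in the same wells by CellTiter-Fluor fluorescence after 1 h.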

[15] = qHTS assay to identify small molecule antagonists of the sonic hedgehog signaling (Shh) pathway - cell viability counter screen (AID 1259367); also: nearly all actives have a fitted effect of over 55% in size; also: potency is read from the fitted curve at half-maximal effect
Procedure, shortened: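 Viability was read by CellTiter-Fluor fluorescence in the same wells, reagent added 23 hr into compound treatment and incubated 1 hr at 37C. The 3T3 Gli1-Luc reporter cells (2,000/well) received conditioned medium after compound and ran 24 hr.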

[16] = qHTS assay to identify small molecule agonists of the sonic hedgehog signaling (Shh) pathway (AID 1259368; calls by dose curve;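 also: NIH/3T3-derived 3T3Gli1-Luc cells carrying a stable Gli1-driven firefly luciferase reporter; series mostly up to about 92 µM; nearly all actives have a fitted effect of over 15% in size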)
Procedure, shortened: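 Cells of a mouse NIH/3T3 clone stably expressing luciferase under the Gli1 transcriptional response element are exposed to test chemicals for 24 hr at 37 C. Pathway activation is detected as a rise in luminescence.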

[17] = A CellTox Green Cytotoxicity Assay to monitor cytotoxicity in HepG2 cells - 32 hour (AID 1224883); also: nearly all actives have a fitted effect of over 50% in size; also: potency is read from the fitted curve at half-maximal effect
Procedure, shortened: as §2

[18] = qHTS assay to identify small molecule phospholipidosis (PLD) inducers (AID 1259344; active = well fitted curve in the direction sought with a large enough effect; an effect the other way counts as inactive or inconclusive)
Procedure, shortened: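 Phospholipid accumulation was scored by imaging: fixed, Hoechst-counterstained HepG2 cells stained with LipidTOX Red after 24 h compound exposure at 37 C. Read-outs were pit count and pit intensity per well or per cell, with amiodarone and DMSO controls.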

[19] = qHTS RealTime-Glo MT Cell Viability Assay in HEK293 cells - 8 hour (AID 1224887); also: nearly all actives have a fitted effect of over 50% in size; also: potency is read from the fitted curve at half-maximal effect
Procedure, shortened: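 Real-time viability in HEK293: signal arises when living cells convert a prosubstrate for NanoLuc in the medium, so luminescence tracks viable cell number. Compound (23 nL, DMSO) added 5 h post-seeding; kinetic reads at 0–40 h, 37 C.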

[20] = biological target: Androgen receptor (Homo sapiens) (UniProt P10275); test: qHTS assay to identify small molecule antagonists of the androgen receptor (AR) signaling pathway using the MDA cell line in the presence of 0.5 nM R1881 (AID 1259243); also: nearly all actives have a fitted effect of over 50% in size; also: potency is read from the fitted curve at half-maximal effect
Procedure, shortened: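 Stably transfected MDA-kb2 cells express luciferase from an MMTV promoter bearing both AR and GR response elements. Compounds plus 0.5 nM R1881 (final) were incubated 16 hr at 37C without CO2, then luminescence measured.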

Chain of Androgen receptor (Homo sapiens) (P10275 whole entry, looked up): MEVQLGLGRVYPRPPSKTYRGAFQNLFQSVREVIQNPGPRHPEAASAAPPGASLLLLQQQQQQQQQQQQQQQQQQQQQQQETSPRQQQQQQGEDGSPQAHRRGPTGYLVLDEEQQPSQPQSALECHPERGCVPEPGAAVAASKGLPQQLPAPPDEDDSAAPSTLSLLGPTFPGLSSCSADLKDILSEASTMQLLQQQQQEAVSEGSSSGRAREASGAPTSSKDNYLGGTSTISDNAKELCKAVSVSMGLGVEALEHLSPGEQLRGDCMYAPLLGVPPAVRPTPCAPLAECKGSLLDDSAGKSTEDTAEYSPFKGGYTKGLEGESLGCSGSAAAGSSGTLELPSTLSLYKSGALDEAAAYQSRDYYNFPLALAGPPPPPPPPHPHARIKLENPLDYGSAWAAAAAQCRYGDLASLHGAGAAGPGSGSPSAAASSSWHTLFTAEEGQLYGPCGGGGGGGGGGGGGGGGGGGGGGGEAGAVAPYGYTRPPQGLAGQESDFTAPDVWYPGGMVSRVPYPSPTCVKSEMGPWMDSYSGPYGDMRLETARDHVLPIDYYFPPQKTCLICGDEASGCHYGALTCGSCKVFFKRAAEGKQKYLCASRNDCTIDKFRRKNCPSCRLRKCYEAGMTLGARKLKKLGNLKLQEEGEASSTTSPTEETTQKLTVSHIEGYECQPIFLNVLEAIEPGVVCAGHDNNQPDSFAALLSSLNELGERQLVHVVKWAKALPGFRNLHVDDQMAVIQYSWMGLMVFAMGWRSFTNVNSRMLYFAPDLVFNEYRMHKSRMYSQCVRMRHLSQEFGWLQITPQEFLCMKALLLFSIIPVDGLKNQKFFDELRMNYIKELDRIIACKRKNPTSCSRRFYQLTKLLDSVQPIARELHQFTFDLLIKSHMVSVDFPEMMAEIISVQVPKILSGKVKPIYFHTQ
Chain of Estrogen receptor (Homo sapiens) (P03372 whole entry, looked up): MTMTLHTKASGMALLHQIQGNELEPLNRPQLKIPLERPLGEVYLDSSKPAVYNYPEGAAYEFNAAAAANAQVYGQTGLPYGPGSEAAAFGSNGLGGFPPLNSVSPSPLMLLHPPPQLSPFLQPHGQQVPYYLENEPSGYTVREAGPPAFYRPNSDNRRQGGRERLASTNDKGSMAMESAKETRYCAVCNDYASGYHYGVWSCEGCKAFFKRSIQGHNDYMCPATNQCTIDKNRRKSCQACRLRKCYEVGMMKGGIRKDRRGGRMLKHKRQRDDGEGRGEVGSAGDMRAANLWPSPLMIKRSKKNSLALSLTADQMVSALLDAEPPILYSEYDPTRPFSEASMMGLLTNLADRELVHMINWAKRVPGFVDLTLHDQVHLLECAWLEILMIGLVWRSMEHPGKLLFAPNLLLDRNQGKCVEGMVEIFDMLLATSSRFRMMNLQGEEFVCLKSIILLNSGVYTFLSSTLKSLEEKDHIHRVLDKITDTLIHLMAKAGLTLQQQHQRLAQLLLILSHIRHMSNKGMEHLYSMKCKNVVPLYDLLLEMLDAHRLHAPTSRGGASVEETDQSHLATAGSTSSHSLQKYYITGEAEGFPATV

Structure (SMILES) | Potency [1] | Potency [2] | Potency [3] | Potency [4] | Potency [5] | Potency [6] | Potency [7] | Potency [8] | Potency [9] | Potency [10] | Potency [11] | Potency [12] | Potency [13] | Potency [14] | Potency [15] | outcome [16] | Potency [17] | Potency [18] | Potency [19] | Potency [20]
CCCCC(CC)COC(=O)CCCCCCCCC(=O)OCC(CC)CCCC (configuration not stated) | inactive | inactive | inactive | inactive | inactive | inactive | inactive | inactive | inactive | inactive | inactive | inactive | inactive | inactive | inactive | inactive | – | – | – | –
CCN(CC)CCOC(=O)C(c1ccccc1)C1CCCCC1 (configuration not stated) | 23.9 µM (active) | inactive | inactive | – | – | inactive | inactive | – | – | inactive | inactive | inactive | – | – | – | inactive | 23.9 µM (active) | inactive | – | –
CCN(CC)CCNc1ccc(CNC=O)c2sc3ccc(OC)cc3c(=O)c12 | inactive | inactive | inactive | 21.9 µM (active) | 19.5 µM (active) | – | – | inactive | 4.33 µM (active) | – | inactive | inactive | – | inactive | inactive | inactive | – | – | 34.7 µM (active) | –
NCC(=O)CCC(=O)O | inactive | inactive | inactive | inactive | – | inactive | – | inactive | – | inactive | inactive | inactive | inactive | inactive | inactive | inactive | – | inactive | inactive | –
ClCCOCCOCCCl | inactive | inactive | inactive | inactive | inactive | inactive | inactive | inactive | inactive | inactive | inactive | inactive | inactive | – | inactive | inactive | – | – | inactive | –
C[N+]1(CC2COC(c3ccccc3)(C3CCCCC3)O2)CCCCC1 (configuration not stated) | inactive | inactive | inactive | inactive | – | inactive | inactive | inactive | inactive | inactive | inactive | – | inactive | inactive | inactive | inactive | – | inactive | inactive | –
N=c1ccn2c(n1)O[C@H]1[C@H](O)[C@@H](CO)O[C@H]12 | inactive | inactive | inactive | inactive | inactive | inactive | – | inactive | inactive | inactive | inactive | – | – | inactive | inactive | inactive | – | inactive | – | –
C[C@@H]1C[C@H]2[C@@H]3CCC4=CC(=O)C=C[C@]4(C)[C@@]3(F)[C@@H](O)C[C@]2(C)[C@@]1(O)C(=O)COC(=O)c1ccncc1 | inactive | inactive | inactive | inactive | inactive | inactive | 1.07 µM (active) | inactive | inactive | inactive | inactive | inactive | inactive | inactive | inactive | inactive | – | – | – | –
O=CC1CC=CCC1 (configuration not stated) | inactive | inactive | inactive | inactive | inactive | inactive | inactive | inactive | inactive | inactive | inactive | – | inactive | inactive | inactive | inactive | – | – | inactive | inactive
Nc1ccc(S(=O)(=O)Nc2ccccc2)cc1 | inactive | inactive | inactive | inactive | inactive | inactive | inactive | inactive | inactive | inactive | – | inactive | inactive | inactive | inactive | inactive | – | inactive | inactive | –
O=C(c1ccc(F)cc1)C1CCN(CCn2c(=S)[nH]c3ccccc3c2=O)CC1 | inactive | inactive | inactive | – | – | inactive | inactive | inactive | inactive | inactive | – | inactive | inactive | inactive | inactive | inactive | inactive | – | 4.77 µM (active) | inactive
COc1ccc(S(=O)(=O)N2C(=O)[C@@](c3ccccc3OC)(N3C[C@H](O)C[C@H]3C(=O)N(C)C)c3cc(Cl)ccc32)c(OC)c1 | inactive | inactive | inactive | – | – | – | inactive | inactive | – | – | – | inactive | inactive | – | 9.69 µM (active) | inactive | inactive | – | – | 54.5 µM (active)
CCCCCCCCCCCCCCCCOS(=O)(=O)O | 21.3 µM (active) | inactive | 23.9 µM (active) | inactive | – | 21.3 µM (active) | inactive | – | inactive | inactive | inactive | inactive | inactive | inactive | inactive | inactive | – | – | inactive | inactive
O=C1OC(CN2CCOCC2)CN1/N=C/c1ccc([N+](=O)[O-])o1 (configuration not stated) | inactive | inactive | inactive | inactive | – | inactive | inactive | inactive | inactive | inactive | inactive | inactive | inactive | inactive | inactive | inactive | – | inactive | inactive | 26.6 µM (active)
